SMILES strings stand for the structures.
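Further: KINOMEscan kinase panel screen.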

For this assay, the system named is T1, OSR1.
T1 construct: gene OXSR1
Particulars: concentration: 1 μM,replicates: in singlicate; n = 1.
On to `CCn1c(-c2nonc2N)nc2c(C#CC(C)(C)O)nc(OCCN)cc21.Cl.Cl` [GSK902056], for which the “%Inh” value was found to be 32%.
With `COc1ccc(C[C@@H](CN)NC(=O)c2cc(Br)c(-c3ccnc4[nH]ccc34)s2)cc1.Cl.Cl` [GSK1389063] the figure was 34%; with `Cc1ccc2c(-c3ccncc3)c(-c3ccc(F)cc3)nn2c1.Cl` [GW461484], 0%.
For `Cl.Cl.NC[C@H](Cc1ccc(C(F)(F)F)cc1)NC(=O)c1cc(Br)c(-c2ccnc3[nH]ccc23)s1` [GSK1487252], the “%Inh” value worked out at 0%.
In the case of `O=C(NCCCN1CCOC1=O)c1cnc(NCc2cc(Cl)ccc2Cl)nc1NC1CCCC1`, the “%Inh” value is 0%.
For `C=CC(=O)Nc1cc2c(Nc3ccc(F)c(Cl)c3)ncnc2cc1OCCCN1CCOCC1` [GW781483], the “%Inh” value was 0%.
The figure for `NC(=O)c1cc(-c2ccccc2)cc2c(C3CCNCC3)c[nH]c12` [GSK301362] is 14%; for `C[C@@H]1CCN(C(=O)CC#N)C[C@@H]1N(C)c1ncnc2[nH]ccc12` it is 0%; for `Cc1occc1-c1nc(N)c(OC[C@@H](N)Cc2c[nH]c3ccccc23)cc1-c1cc2c(C)n[nH]c2cn1` [GSK1660450] it is 13%.
With `C[C@H]1Oc2cc(cnc2N)-c2c(nn(C)c2C#N)CN(C)C(=O)c2ccc(F)cc21`, the “%Inh” value was 0%.
With `CN(C)CC(O)COc1ccc(Nc2nccc(-c3cnn4nc(N5CCOCC5)ccc34)n2)cc1` (stereo not drawn) [GW767488], the “%Inh” value is recorded as 54%.
As for `CCN(CC)CCCCNc1ncc2cc(-c3c(Cl)cccc3Cl)c(NC(=O)NC(C)(C)C)nc2n1`, the “%Inh” value is listed as 0%.
